The whole screen tested about 190,000 compounds, of which about 1,300 (0.68%) were called active. Shown is part of a subset that was picked to be rich in actives. Unmarked numbers belong to inactive results. Rule as the data show it: active = inhibition above about 50%; inactive = the rest.

This is an account of results in PubChem BioAssay AID1220 (Sanford-Burnham Center for Chemical Genomics, 2008).

Chain of Mannose-6-phosphate isomerase (Homo sapiens) (P34949 whole entry, looked up): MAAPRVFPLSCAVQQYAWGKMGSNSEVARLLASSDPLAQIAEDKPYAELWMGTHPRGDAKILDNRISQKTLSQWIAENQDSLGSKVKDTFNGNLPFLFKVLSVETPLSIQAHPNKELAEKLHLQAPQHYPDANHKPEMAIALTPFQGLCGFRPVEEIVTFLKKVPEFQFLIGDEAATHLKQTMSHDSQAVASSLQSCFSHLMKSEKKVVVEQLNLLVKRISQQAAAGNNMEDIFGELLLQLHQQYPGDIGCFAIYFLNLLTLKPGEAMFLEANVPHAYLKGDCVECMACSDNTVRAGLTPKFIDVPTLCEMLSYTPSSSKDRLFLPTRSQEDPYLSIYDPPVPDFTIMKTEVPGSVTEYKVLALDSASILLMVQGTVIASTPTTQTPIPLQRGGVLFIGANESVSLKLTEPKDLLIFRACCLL

This assay has as its target Mannose-6-phosphate isomerase (Homo sapiens) (UniProt P34949). Briefly: human PMI inhibitors, high substrate, primary screen, biochemical, fluorescence intensity, high mannose 6-phosphate (AID 1220). The note with it: recombinant PMI enzyme, coupled fluorescence intensity; at 20 µM; stronger effect = higher value.
As usually defined, the inhibition is the relative decrease from the control value, in per cent. For `Cc1ccc(S(=O)(=O)c2c(N)n(CCC(C)C)c3nc4ccccc4nc23)cc1`, the inhibition is 1.8%.
The result for `CC1=CCC2COC(c3ccc[n+](Cc4ccccc4)c3)C1C2` (stereo not given) reads 43.6%; that for `O=C(O)CCCN1C(=O)/C(=C\c2ccco2)SC1=S`, 60.3% (active); that for `CC(Cl)c1cc(-c2ncc(C(F)(F)F)cc2Cl)no1` (stereo not given), -4.3%.
The result for `NC(=O)C1CCN(c2ncccc2[N+](=O)[O-])CC1` reads -3.3%; that for `Cc1ccccc1OCCOc1ccccc1C=C(C#N)C#N`, 16.3%.
The result for `CC(C)CC(=O)OCc1cn(-c2ccccc2)nn1` reads -8.7%; that for `O=C(Nc1ccc2c(c1)OCO2)c1ccc(S(=O)(=O)NCC2CCCO2)cc1` (stereo not given), -2.4%; that for `c1ccc(CC2CCN(C3=Nc4cccc5cccc3c45)CC2)cc1`, 10.8%.
As to `CC1CCCC(C)N1/N=C/c1ccc(Cl)cc1` (stereo not given), the inhibition was -10.4%.
Turning to `O=c1oc2ccccc2cc1-c1cn2ccccc2n1`, the inhibition was -4.7%.
In the case of `Cc1cc(C)nc(/N=C2\NC(=O)CC(C(=O)O)N2c2ccc(F)c(Cl)c2)n1` (stereo not given), the inhibition is -5.5%.
Regarding `COc1cc(/C=C(\C#N)c2nc3ccccc3[nH]2)cc(Br)c1OCc1ccc(F)cc1`, the inhibition is 19.3%.
The result for `CC(=O)NCC(=O)OCC(=O)Nc1ccc(C(C)=O)cc1` reads -8.8%; that for `CCOC(=O)c1nc(N)c(=O)n(-c2ccc(C)cc2)n1`, -8.9%.
The result for `c1ccc(OCCCc2nc(-c3cccnc3)no2)cc1` reads -2.4%; that for `CC(/C=C1\SC(=S)N(NC(=O)c2ccc(O)cc2)C1=O)=C\c1ccccc1`, 23.4%.
The figure for `c1cc2c3c(cccc3c1)C(N1CCCCC1)=N2` is 58.7% (active); for `O=C(/C=C/c1ccco1)Nc1nc(-c2ccccn2)cs1` it is 25.9%; for `CCOC(=O)N/N=C1\CC(C)CC(C)(C)C1` (stereo not given) it is 4.2%.
On to `COC(=O)c1c(-c2ccccc2)csc1NC(=O)C1CC=CCC1C(=O)O` (stereo not given), for which the inhibition is -0.2%.
The result for `CC1OC(OCC2OC(Oc3c(-c4ccc(O)cc4)oc4cc(O)cc(O)c4c3=O)C(O)C(O)C2O)C(O)C(O)C1O` (stereo not given) reads 16.6%.
Regarding `CCCn1c(O)c(CN2CCCCC2)c(C)c(C#N)c1=O`, the inhibition is 57.4% (active).
Take `COCCNC(=O)c1ccc2c(c1)NC(=O)CS2`: the inhibition was 53.7% (active).
As to `CCCCNc1nc(CC)c2c(c1C#N)CCCC2`, the inhibition is -5.9%.
The result for `OCCCNC(=S)Nc1ccc2nc(-c3ccccn3)c(-c3ccccn3)nc2c1` reads 14.4%; that for `O=C(CN1C(=O)C2C3C=CC(C3)C2C1=O)NCc1ccco1` (stereo not given), 57% (active); that for `COc1ccc(N2C(N)=C(C#N)C(c3ccsc3)C3=C2CCCC3=O)c(OC)c1` (stereo not given), 62% (active).
`Cc1cc2cc(CCNC(=O)c3cccc([N+](=O)[O-])c3)c(=O)[nH]c2cc1C`: the inhibition is -2.2%.
As to `O=C1C=C(N(CCO)Cc2ccccc2)c2ccccc2C1=O`, the inhibition was 64.6% (active).
The result for `CCOC(=O)C1CCCN(C(=O)c2ccc(C)cc2O)C1` (stereo not given) reads 1.2%; that for `COc1ccc(NS(=O)(=O)c2cccc(NC(=O)CCS(=O)(=O)c3ccccc3)c2)cc1`, 8.9%.
The result for `COc1ccc2[nH]c3c(=O)n(Cc4ccc(C(=O)NCC5CCCO5)cc4)c(=S)[nH]c3c2c1` (stereo not given) reads 3.5%; that for `O=C(CN1C(=O)COc2ccccc21)N1CCc2ccccc21`, 1.2%; that for `COc1cc(CNCCCCO)ccc1OCc1ccccc1F`, 2.9%.
The result for `CC(C)(C)NC(=O)C(c1ccncc1)N(C(=O)Cn1nnc(-c2ccc(F)cc2)n1)c1ccccc1F` (stereo not given) reads 1.9%; that for `COc1ccc(C(CC(=O)c2ccccc2)CC(=O)c2ccccc2)cc1OC`, 4%.
In the case of `O=C(NCc1ccc(/C=c2\sc3n(c2=O)CCN=3)o1)C(=O)Nc1ccccc1`, the inhibition was 50.9% (active).
The figure for `Oc1ccc(N=Cc2ccc(O)c(O)c2)cc1` is 52.6% (active); for `COc1ccccc1OCC(=O)Nn1c(=S)[nH]c2ncccc2c1=O` it is -3.7%; for `COc1ccc(-n2c(NC(=O)c3ccc(Br)o3)c(C#N)c3nc4ccccc4nc32)cc1` it is 66.9% (active).
Regarding `O=[N+]([O-])c1cc(C(F)(F)F)ccc1NCCOc1ccccc1`, the inhibition was 9%.
The result for `COc1ccc(CN2CCN(Cc3csc(C(C)=O)c3)CC2CCO)c(C)c1C` (stereo not given) reads -1.9%; that for `COc1ccc(CCNC(=O)CSc2nc3ccccc3o2)cc1`, 1.3%.
The figure for `Cc1nnc(NC(=O)Oc2ccccc2)s1` is 4.4%; for `CSc1ccc(CN2CCN(Cc3ccc([N+](=O)[O-])cc3)CC2)cc1` it is 4%; for `CCc1ccc(O)c(N=Cc2ccccc2O)c1` it is 23.3%.
The result for `CCOC(=O)/C(C#N)=C/c1ccc(OC)c(OC)c1` reads 5%.
Consider `O=S(=O)(NCc1ccc2c(c1)OCO2)c1cccc(S(=O)(=O)N2CCOCC2)c1`, for which the inhibition was 52.5% (active).
The result for `Oc1ccc2oc3c(c2c1/C=N/n1cnnc1)CCCC3` reads 9.3%; that for `O=C(NC1=C(Nc2ccc(Cl)cc2)C(=O)c2ccccc2C1=O)c1ccccc1`, 58% (active).
The figure for `Cc1sc2ncnc(NCC(C)(C)N3CCOCC3)c2c1C` is -3.6%; for `O=C(N/N=C/c1cc([N+](=O)[O-])ccc1O)c1ccc2c(c1)OCCO2` it is -16.7%; for `Cc1ccc(-n2nc(C(=O)O)c3ccccc3c2=O)cc1C` it is -1.7%.
In the case of `O=C(COc1ccccc1[N+](=O)[O-])NNC(=O)Nc1cccc2ccccc12`, the inhibition is 59.8% (active).
Consider `O=C1CSC(c2cccc(Cl)c2Cl)N1c1ccccn1` (stereo not given), for which the inhibition is 12.3%.
As for `COc1ccc(/C=N/NC(=O)c2nn(-c3ccccc3)c(=O)c3c(N)scc23)cc1`, the inhibition is 52.4% (active).
The result for `O=C(C/C=N/OCc1ccc(Cl)cc1)c1cnc(-c2ccccc2)s1` reads 13.5%.
The figure for `Cc1ccc(/C=C2\C(=O)ON=C2c2ccccc2)o1` is 5.3%.
With `O=c1[nH]c2ccccc2c(O)c1-c1cc2ccccc2oc1=O`, the inhibition is -2.4%.
The figure for `CCOC(=O)c1c(C)[nH]c2c1cc(O)c1ccccc12` is 61.2% (active); for `CCOC(=O)c1c(CC(C)C)csc1N` it is 34.4%.
The figure for `COC(=O)C1=C(C)N(Cc2ccc(C)cc2)C(=O)/C1=C\c1cc(OC)c(OC)c(OC)c1` is 23.1%; for `O=C(NC(c1ccccc1)c1ccccc1)C1(c2cccs2)CCOCC1` it is -1.3%.
The figure for `O=C(C1=C[C@H](c2csc3ccccc23)C[C@H](OCCCCO)O1)N1CCOCC1` is 9.5%.
